Inhibition data for 102 compounds are collected here from PubChem BioAssay AID488857 (Sanford-Burnham Center for Chemical Genomics, 2010).

Hit rate of the full screen: of about 1,400 compounds, about 560 (40%) were called active.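 Rule for the calls: active = mean inhibition over duplicate tests at 10 µM above 50%; inactive = the rest.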 So high a share suggests a set chosen from earlier hits. The list shows a part of the results.

The nature of the experiment: ASC/caspase-1 reporter retest in S. cerevisiae at one dose, specificity check for NALP1 project (AID 488857). As to conditions: S. cerevisiae ASC/Caspase-1, beta-galactosidase luminescence, 24 h; at 10 µM; hits give high values.
`CCOC(=O)c1c(-c2ccccc2)nc2ccccn12`: the inhibition is 99.1% (active). For `Cc1ccc(CN(C(=O)CNC(=O)c2cccs2)C(C(=O)NCC2CCCO2)c2ccccc2)cc1` (configuration not stated) the value was 38.1% (inactive). With `CN1/C(=C\C(=O)Nc2ccc(Cl)cc2)C(C)(C)c2ccccc21`, the inhibition is 41.8% (inactive). On to `Fc1ccc(Nc2nc(Oc3ccccc3F)nc(N3CCCC3)n2)cc1`, for which the inhibition was 41.3% (inactive).

With `N#Cc1ccc(-c2ccc(Cl)cc2)nc1SCC(=O)c1cccc(Cl)c1`, the inhibition was 25.2% (inactive). For the compound `COC(=O)Nc1sc2nc(C)cc(C)c2c1-n1cccc1`, the inhibition was 67.7% (active). For `Cc1ccc(N2C(=N)/C(=C3/Nc4ccccc4S3)C(c3ccccc3)C2=O)cc1` (configuration not stated) the value was 38.5% (inactive). Turning to `CCOC(=O)c1c(NC2OC(=O)c3c2ccc(OC)c3OC)sc(C(=O)OC(C)(C)C)c1C` (configuration not stated), the inhibition was 65.2% (active). As to `Cn1cc(CC(=O)Nc2cccc(C#N)c2)c2ccccc21`, the inhibition is 34.1% (inactive). Consider `O=C(NNC(=O)c1ccc(-c2ccccc2)cc1)Nc1ccc(F)cc1F`, for which the inhibition is 42.6% (inactive). For `CC(C)(C)c1cc2cccnc2n1Cc1cccc(Cl)c1` the value was 52.5% (active). For `O=C(Nc1nc(-c2ccccn2)cs1)c1ccc(Cl)s1` the value was 46.2% (inactive); for `Clc1ccc(OCCCN2CCCC2)cc1Cl`, 40% (inactive); for `CN1CCN(S(=O)(=O)c2ccc(Br)c3nsnc23)CC1`, 45.2% (inactive). Turning to `COC(=O)C(CCSC)NC(=O)Cn1ncc2c(=O)oc3ccccc3c21` (configuration not stated), the inhibition is 42% (inactive). Consider `CCn1cc(C(=O)O)c(=O)c2cc(F)c(N3CCNCC3)cc21`, for which the inhibition was 30.4% (inactive). For `O=C(Nc1nc2ccccc2s1)C1c2ccccc2Oc2ccccc21` the value was 39.3% (inactive). As to `CC(C)OCCCNC(=O)c1cc2c(=O)n(C)c3ccccc3c2n1C`, the inhibition was 30.8% (inactive).

`Cc1ccc(C(=O)Nc2ccc3nc(C)sc3c2)s1`: the inhibition was 87.8% (active). With `CCCCNCCOCCOc1ccc(Cl)cc1Br`, the inhibition is 49% (inactive).

In the case of `Cc1ccc(Cl)cc1N1CCN(S(C)(=O)=O)CC1`, the inhibition was 33.1% (inactive). `S=C1SCN(Cc2cccnc2)CN1Cc1cccnc1`: the inhibition is 89.2% (active). As to `CSc1nc(C)cc(OCCO)n1`, the inhibition is 40.9% (inactive). Regarding `Cc1noc(C)c1S(=O)(=O)N1CCC(C(=O)N2CCC(N3CCCCC3)CC2)CC1`, the inhibition was 23.3% (inactive). Turning to `CC(=O)N1CCCc2cc(S(=O)(=O)N3CCc4ccccc4C3)ccc21`, the inhibition is 45.2% (inactive). In the case of `O=C(CN1CCCCC1)Nc1nc(-c2ccc(F)c(F)c2)cs1` it was 55.9% (active). For the compound `COC(=O)C1(C(C[N+](=O)[O-])c2ccc(C)cc2)C(=O)NCC1c1ccco1` (configuration not stated), the inhibition was 49% (inactive). As for `CNCc1ccccc1Sc1cc(O)ccc1O`, the inhibition was 24.2% (inactive). On to `CC1=C(C)/C(=N\OS(=O)(=O)c2ccc(C)cc2)C=CC1=O`, for which the inhibition is 92.7% (active). Consider `CS(=O)(=O)N(Cc1ccccc1)c1ccc(C(=O)Nc2ccc3c(c2)OCO3)cc1`, for which the inhibition was 36% (inactive). As to `Cn1nc(-c2ccccc2)c(-c2nc(-c3ccc(Cl)cc3)no2)c1Cl`, the inhibition was 33.6% (inactive).

For the compound `CC1CCN(CCOc2cccc(Br)c2)CC1`, the inhibition was 43.1% (inactive).

With `C=C(C)C(=O)Nc1nnc(-c2cccs2)s1`, the inhibition was 36.6% (inactive).

Take `O=C(CSc1nnnn1C1CCCCC1)N1c2ccccc2Sc2ccccc21`: the inhibition is 39.5% (inactive). As for `O=C(NC1CCCC1)c1ccc(CN2CCOCC2)cc1`, the inhibition was 45.1% (inactive). In the case of `Cc1ccc(NC(=O)CSC2=Nc3ccccc3C3CC=NN23)c(C)c1` (configuration not stated) it was 56.6% (active). As to `O=C(NC(Cc1c[nH]c2ccccc12)C(=O)O)/C(=C\c1ccc2c(c1)OCO2)NC(=O)c1ccccc1` (configuration not stated), the inhibition was 28.8% (inactive). In the case of `COc1ccc2c(c1)C1=NN(/C(C)=C/C(C)=O)C(c3cccc(F)c3)C1CC2` (configuration not stated) it was 47.5% (inactive). `Cc1n[nH]c(C)c1S(=O)(=O)N1CCN(C2CCCCC2)CC1`: the inhibition was 32.4% (inactive).

As to `CCOC(=O)c1ccccc1NC(=O)COc1cc(=O)n(CC)c2ccccc12`, the inhibition was 33.4% (inactive). In the case of `COc1ccc(CN2CCNC(=O)C2CC(=O)N(Cc2nccn2C)C(C)C)c(OC)c1` (configuration not stated), the inhibition was 26.1% (inactive). Consider `O=S(=O)(Nc1cc(Sc2cccc3cccnc23)c(O)c2ccccc12)c1ccc(F)cc1`, for which the inhibition was 90.7% (active). In the case of `Cc1cc(C(=O)COC(=O)c2ccc[nH]c2=O)c(C)n1-c1ccc(F)cc1` it was 52.3% (active); in that of `Cc1ccc2nc(NC(=O)c3ccc4ncsc4c3)sc2c1`, 12.6% (inactive); in that of `COc1cccc(C2c3c(-c4ccccc4O)n[nH]c3C(=O)N2Cc2ccco2)c1` (configuration not stated), 47.1% (inactive). As to `Cc1nc(-c2ccccc2)sc1C(=O)CSc1ccccc1`, the inhibition is 46.5% (inactive).

Regarding `COCC(=O)OCC(=O)Nc1cc(C(C)(C)C)nn1-c1ccccc1`, the inhibition was 21.4% (inactive). `O=C(Nc1ccccc1)N1CCc2ccccc2C1`: the inhibition is 71.7% (active). Consider `CCCCOc1ccc(CSC2=NCCN2)cc1[N+](=O)[O-]`, for which the inhibition is 40.1% (inactive).

With `CCOC(=O)N/N=C/c1ccc(N(CC)CC)cc1O`, the inhibition is 72.5% (active).

As for `O=C1C=CCC(/C=C/c2ccccc2)O1` (configuration not stated), the inhibition was 63% (active). For `CC(C)(C)c1ccc(/C=C/C(=O)c2ccc(NC3=NCCCS3)cc2)cc1`, the inhibition is 53.1% (active). Turning to `CCOc1ccc(C(=O)NC(=S)Nc2ccccc2N2CCCCC2)cc1[N+](=O)[O-]`, the inhibition is 62.5% (active).

As for `COc1cc(C)ccc1OCCOCCOc1ccc([N+](=O)[O-])cc1`, the inhibition was 65.2% (active). Take `CCCCN(C)CCC(=O)Nc1ccc(Cl)cc1`: the inhibition is 39.2% (inactive). In the case of `Cc1ccc2nc(Cl)c(C3CC(c4cccs4)=NN3C(=O)CCCC(=O)O)cc2c1` (configuration not stated), the inhibition was 30.2% (inactive). Regarding `Cc1cccnc1NC(=O)c1ccccc1NC(=O)C(C)(C)C`, the inhibition is 41.2% (inactive).

In the case of `CCn1c(C)[n+](CC(O)COCC2CC=CCC2)c2ccccc21` (configuration not stated), the inhibition is 41.3% (inactive). Consider `CC(=O)c1ccc(NC(=O)/C=C/c2ccc(C)cc2)cc1`, for which the inhibition was 60.4% (active).

For `COc1ccc(OC)c(S(=O)(=O)Nc2ccc(O)c3ccccc23)c1`, the inhibition is 28.8% (inactive). For the compound `O=C(/C=C/c1ccccn1)c1ccc(Br)cc1O`, the inhibition was 85.5% (active). Turning to `COc1cc(NC(C)CCCN)c2ncccc2c1Oc1ccccc1` (configuration not stated), the inhibition is 29.6% (inactive).

As for `CCOc1cc(CNCc2ccncc2)cc(Br)c1OCc1ccc(F)cc1`, the inhibition was 67.8% (active).

Consider `CCOc1ccc(NC2=C(OC)C(=O)c3ccccc3C2=O)cc1`, for which the inhibition is 44.1% (inactive).

For the compound `O=C(Nc1cccc(O)c1)c1noc2c1CCc1ccccc1-2`, the inhibition was 87% (active). Regarding `O=C(Cn1cccc(C(F)(F)F)c1=O)c1ccc(Cl)cc1`, the inhibition is 20.5% (inactive). For `CCCCCOc1ccc(Br)cc1/C(C)=N/NC1=NCCN1`, the inhibition was 78.4% (active). In the case of `O=C(Nc1ccc(C#Cc2ccccc2)cc1)C1CC1` it was 73.2% (active); in that of `CCCNC(=O)c1cc2c3ccccc3n(C)c2s1`, 74.2% (active); in that of `COc1ccccc1NC(=O)C1=C(C)NC(=O)NC1c1cccs1` (configuration not stated), 32.2% (inactive). In the case of `O=C(CSc1ncn[nH]1)NC12CC3CC(CC(C3)C1)C2` it was 19.1% (inactive); in that of `COC(=O)c1ccc(C(=O)OC)c(NC(=O)COC(=O)C2CCCCC2)c1`, 35.8% (inactive). Turning to `c1ccc(Nc2ccccn2)cc1`, the inhibition was 34.5% (inactive).

Regarding `CCn1c(=O)cc(SCC(=O)N2CCN(C3CCCCC3)CC2)c2ccccc21`, the inhibition was 29.9% (inactive). For `Nc1ccc(C(=O)c2cccs2)cc1` the value was 54.2% (active). Turning to `O=C(Nc1cccc(-c2cn3ccccc3n2)c1)c1cccc(Cl)c1`, the inhibition is 58.9% (active). As to `Cc1ccccc1-c1ccc(C(=O)Nc2cccc(F)c2)o1`, the inhibition is 56.5% (active). Consider `CCCCn1cnc2c1c(=O)[nH]c(=O)n2CCCC`, for which the inhibition is 7.55% (inactive). In the case of `COc1ccc(OCCCC(=O)NCCc2ccccc2)cc1` it was 51.9% (active); in that of `Cc1nc(/N=C(\N)NC(=O)N2c3ccccc3Sc3ccccc32)nc2ccccc12`, 53.6% (active). For `Cc1cccc(N2Cc3ccccc3C2=NC(=O)c2ccc(Cl)nc2)c1`, the inhibition was 28.3% (inactive).

In the case of `COc1ccccc1OCC(=O)NCCSCc1cccc(Cl)c1`, the inhibition was 61.4% (active).

In the case of `COc1ccc(C(=O)Nc2ccc(S(=O)(=O)Nc3nccc(C)n3)cc2)cc1OC`, the inhibition was 35.9% (inactive).

Take `Cc1ccc2sc(N(CCCN(C)C)C(=O)CCS(=O)(=O)c3ccccc3)nc2c1C`: the inhibition is 92.2% (active). For `CCOC(=O)/C=C/C(=O)Nc1nccs1` the value was 47.1% (inactive); for `CCn1ncc([N+](=O)[O-])c1C(=O)Nc1ccc(C(=O)N2CCCCC2)cc1`, 43.9% (inactive). Consider `CC(=O)/C=C/n1c(=S)oc2ccccc21`, for which the inhibition is 23.2% (inactive). For the compound `O=C(COc1ccccc1Cl)NCCC1=CCCCC1`, the inhibition is 48.4% (inactive). In the case of `CC(/C=N/NC(=O)c1c(Br)cnn1C)=C\c1ccccc1`, the inhibition was 56.6% (active). For the compound `Cc1nc([N+](=O)[O-])c(Br)n1CC(=O)c1ccc(Cl)cc1`, the inhibition was 37.6% (inactive). As to `COc1ccccc1C/C(N)=N/OC(=O)c1cccc([N+](=O)[O-])c1C`, the inhibition was 41.5% (inactive). As for `CSc1ccc2c(c1)N(CCC1CCCCN1C)c1ccccc1S2` (configuration not stated), the inhibition is 81.8% (active). Regarding `CC(=O)Nc1sc2c(c1-c1nc3ccccc3s1)CCN(C(C)C)C2`, the inhibition is 98% (active). For the compound `COc1ccc(C)cc1NC(=O)c1ccc(CN2CCN(c3ccccc3)CC2)cc1`, the inhibition was 33.5% (inactive).

In the case of `Cc1ccn2cc(-c3ccc(NC(=O)c4ccco4)cc3)nc2c1`, the inhibition was 86.5% (active). `COCCCNCCOc1cc(C(C)C)ccc1C`: the inhibition is 30.4% (inactive). Consider `CCOC(=O)CNC(c1ccccc1)c1cc(Br)ccc1NC(=O)CCN1CCOCC1` (configuration not stated), for which the inhibition was 44.6% (inactive). For `COc1cccc(/C=N/NC(=O)CNC(=O)C2COc3ccccc3O2)c1O` (configuration not stated) the value was 42.9% (inactive). For the compound `CSC1=N/C(=C\c2cccnc2)C(=O)N1c1ccccc1`, the inhibition is 37.9% (inactive).

For `Cn1c2c(c(=O)n(C)c1=O)C(NC(=O)C(C)(C)C)(C(F)(F)F)C(=O)N2` (configuration not stated), the inhibition was 40.1% (inactive). `CNc1nc(SCc2ccccc2Cl)nc2c1CCCC2`: the inhibition was 97.2% (active). For `CN(C)CCCN(C(=O)c1sc2ccccc2c1Cl)c1nc2ccc(F)cc2s1`, the inhibition was 55.7% (active).

As usually defined, the inhibition is the share of the control response that was lost under treatment.
